# Results filed as inconclusive are left out. Where a call stands in place of a potency, no number is given. The source made the active and inactive calls. Calls come from the whole dose curve; as a rule, active = well fitted cell-killing curve with a large enough effect; inconclusive = small, poorly fitted or top-dose-only effect; inactive = flat fitted curve, though single readings scatter.
# Assay: Cell Viability - LYMP2-008 (AID 980); note: nearly all actives have a fitted effect of over 60% in size
# Conditions: LYMP2-008 lymphoblastoid cell viability, qHTS; series mostly up to 92.2 µM
# Text: NIH Chemical Genomics Center [NCGC]
# NIH Molecular Libraries Screening Centers Network [MLSCN]
# National Institutes of Environmental Health Sciences [NIEHS]
# National Toxicology Program [NTP]
# We have developed a 1536-well cell-based assay for quantitative high throughput screening (qHTS) against a number of cell lines to determine in vitro cytotoxicity of small molecules. This particular assay uses a human lymphoblastoid cell line (LYMP2-008) purchased from Coriell Institute for Medical Research.
# NCGC Assay Protocol Summary:
# The CellTiter-Glo luminescent cell viability assay (Promega) is a homogeneous method to measure the number of viable cells in culture. The end point readout of this assay is based on quantitation of intracellular ATP, an indicator of metabolic activity, using the luciferase reaction. Luciferase catalyzes the oxidation of beetle Luciferin to oxyluciferin and light in the presence of ATP. The luminescent signal is proportional to amount of ATP present.
# Using the CellTiter-Glo luminescent cell viability assay, the amount of cellular ATP was measured in the lymphoblastoid cell line with complete culture medium following compound treatment for 24 hours. The assay was performed in opaque white Kalypsys 1536-well plates. In the screen, tetraoctylammonium bromide was used as positive control. Library compounds were measured for their ability to cause acute toxicity in the cell line, as reflected by a decrease in intracellular ATP levels, in a concentration-dependent manner. […] AC50 values were determined from concentration-response data modeled with the standard Hill equation.
# qHTS protocol for CellTiter Glo lymphoblastoid cellular assay
# [Step] [Parameter] [Value] [Description]
# 1. Reagent; 5 uL; 2500 lymphoblastoid cells/well
# 2. Time; 5 hr; 37 C incubation
# 4. Controls; 23 nL; Tetraoctylammonium bromide 6.4pM to 92 uM
# 5. Time; 24 hr; 37 C incubation
# 6. Reagent; 5 uL; CellTiter Glo reagent
# 7. Time; 30 min; Room Temperature
# 8. Detection; Luminescence; Viewlux plate reader
# Keywords: cell viability, cytotoxicity, lymphoblastoid cell line, luminescence, NTPHTS, NTPHTS_NCGC, NIEHS, DSSTox, MLSMR, MLSCN, NIH Roadmap, qHTS, NCGC
# Potency is the fitted concentration of half-maximal effect.
row,Structure (SMILES),Potency
1,CCOP(=S)(OCC)Oc1nc(Cl)c(Cl)cc1Cl,inactive
2,Clc1ccc(C(Cl)(Cl)Cl)cc1Cl,inactive
3,CCCBr,inactive
4,CCC(Cl)[N+](=O)[O-] (stereo not given),inactive
5,COc1ccccc1N,inactive
6,N#CCc1ccccc1,inactive
7,ClCc1ccccc1,inactive
8,CCN(CC)CCO,inactive
9,O=C(Cl)OCc1ccccc1,inactive
10,Nc1ccc(-c2ccc(N)c(Cl)c2)cc1Cl,inactive
11,CCCCCC[N+](=O)[O-],inactive
12,c1ccc(Nc2ccc(Nc3ccccc3)cc2)cc1,inactive
13,c1ccoc1,inactive
14,CCCCCCCCCCCOC(=O)c1ccccc1C(=O)OCCCCCCCCCCC,inactive
15,O=P(OCCCl)(OCCCl)OCCCl,inactive
16,[O-][Cl+2]([O-])O,inactive
17,CC12CC1(C)C(=O)N(c1cc(Cl)cc(Cl)c1)C2=O (stereo not given),inactive
18,CC(C)(C)c1ccccc1O,inactive
19,Nc1ccc(Cl)c(Cl)c1,inactive
20,ClCC(Cl)Cl,inactive

row,Structure (SMILES),Potency
1,O=[N+]([O-])c1cccc(CCl)c1,inactive
2,Cc1ccc(N)cc1C,inactive
3,Nc1cc(Cl)cc(Cl)c1,inactive
4,O=Cc1ccc2c(c1)OCO2,inactive
5,N#CCCC#N,inactive
6,c1ccc(N=NNc2ccccc2)cc1,inactive
7,Cc1ccc(OP(=O)(Oc2ccc(C)cc2)Oc2ccc(C)cc2)cc1,inactive
8,CCCCCCCCCCCCCl,inactive
9,CN1CSC(=S)N(C)C1,39.8 µM (active)
10,C=CCCl,inactive
11,CCOC(=O)CBr,inactive
12,CCCCNC(=O)n1c(NC(=O)OC)nc2ccccc21,inactive
13,Cl/C=C/CCl,inactive
14,Nc1ccc(Oc2ccc(N)cc2)cc1,inactive
15,c1ccc(C2CO2)cc1 (stereo not given),inactive
16,ClCCBr,inactive
17,O=C(O)C(Cl)(Cl)Br,inactive
18,Nc1c(Br)cc([N+](=O)[O-])cc1[N+](=O)[O-],inactive
19,CC(Cl)CCl (stereo not given),inactive
20,O=[N+]([O-])c1ccc(Cl)c(Cl)c1Cl,inactive

# Reference: PubChem BioAssay (NCATS)
